Reference: PubChem BioAssay AID602393 (Broad Institute, 2012)
The whole screen tested about 350,000 compounds, of which about 7,000 (2%) were called active. This is one part of a sample in which actives are shown more often than they occur. A number with no mark means an inactive call. Rule as the data show it: active = activation above about 40%; inconclusive = no clear call, values can overlap the other calls; inactive = below that.

Assay: Bmi1 luciferase reporter increase in mESCs, primary screen, esBAF inhibitor project, mouse ES cells, Bmi1 luciferase knock-in, single point (AID 602393);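 also: 0% = median of the plate's neutral control wells and 100% = double that signal; a rise in the Bmi1 reporter signal indicates esBAF inhibition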
Conditions: 24 h, at 12.5 µM, active compounds read high, 100% = twice the neutral-well signal

Compound	reporter increase
CC(C)(C)NC(=O)Cn1nnc(-c2ccccc2Cl)n1	56.6% (active)
CN(C)C(=O)CCc1ccc2c3c([nH]c2c1)[C@]1(CCc2ccccc2)[C@@H](C(=O)N2CCCCC2)C[C@H](CC(=O)NCCC2=CCCCC2)C(=O)N1CC3	67.9% (active)
Cc1ccc2cc(/C=N/Nc3ccc(C(=O)O)cc3)c(Cl)nc2c1	63.2% (active)
COc1ccc(C(=O)NC(=S)NC2CCCCC2)cc1	53.2% (active)
O=C(Nc1cccc(Cl)c1Cl)c1ccccc1NC(=O)C1CC=CCC1C(=O)O (stereo not drawn)	5.49%
Cc1ccn2c(-c3csc(Nc4ccc(C(=O)O)cc4)n3)c(C)nc2c1	3.65%
COC(=O)c1ccc(/C=C/c2c(-c3ccc(OC)cc3)sc3ccccc23)cc1	0.121%
Cc1noc(C)c1S(=O)(=O)Nc1ccc2c(c1)C(=O)N([C@H](C)CO)C[C@@H](C)[C@@H](CN(C)C(=O)C1CCCCC1)OCCCC[C@@H](C)O2	5.24%
C[C@H]1CN([C@@H](C)CO)C(=O)c2cc(Br)cnc2O[C@H]1CN(C)Cc1cccc(F)c1	-3.97%
Cc1ccccc1-c1nnn(CC(=O)c2ccc(S(=O)(=O)N3CCCC3)cc2)n1	5.35%
C[C@@H]1CN([C@H](C)CO)S(=O)(=O)c2ccc(-c3cncnc3)cc2O[C@@H]1CN(C)Cc1ccccn1	-3.4%
Cc1noc(C)c1S(=O)(=O)N(C)C[C@H]1OCCCC[C@H](C)Oc2ccc(NS(=O)(=O)c3ccccc3)cc2C(=O)N([C@H](C)CO)C[C@@H]1C	-1.33%
Cc1nn(C(C)C(=O)NCCC2=CCCCC2)c(=O)c2nn(-c3ccccc3)c(C)c12 (stereo not drawn)	21%
O=C(O)C1CC=CCC1C(=O)NCCc1ccccc1 (stereo not drawn)	-11%
O=C(c1ccco1)N1CCN(C(=S)Nc2cc(F)cc(F)c2)CC1	7.97%
CN(C)C(CNC(=O)c1cc2ccccc2o1)c1ccccc1 (stereo not drawn)	7.21%
C[C@@H]1CN([C@@H](C)CO)C(=O)c2cc(NC(=O)Nc3ccc4c(c3)OCO4)ccc2O[C@@H](C)CCCCO[C@@H]1CN(C)C(=O)Nc1ccc2c(c1)OCO2	64.3% (active)
CS(=O)(=O)N1CCc2cc(C(=O)Nc3ccccc3)ccc21	47.5% (active)
C[C@@H](NC(=O)[C@@H]1[C@@H](CO)[C@@H]2Cn3c(ccc(C4=CCCCC4)c3=O)[C@@H]2N1C)c1ccccc1	1.48%

Compound	reporter increase
CCCn1c(C)cc(/C=C(\C#N)C(=O)OCC(=O)N(C)c2c(N)n(Cc3ccccc3)c(=O)[nH]c2=O)c1C	9.72%
C[C@@H]1CN([C@H](C)CO)C(=O)c2c(c3ccccc3n2C)-c2ccccc2CO[C@H]1CN(C)C(=O)c1ccncc1	1.87%
Cc1ccccc1S(=O)(=O)NCC[C@@H]1CC[C@H](NC(=O)C2CCCCC2)[C@@H](CO)O1	4.09%
O=C(C[C@@H]1C[C@H]2c3cc(NC(=O)NC4CCCC4)ccc3O[C@H]2[C@H](CO)O1)NCc1cc(F)ccc1F	5.15%
COc1ccccc1-c1cc(C(=O)N2CCCCC2)no1	52.4% (active)
O=C(c1c(Cl)nc2sccn12)N1CCCc2ccccc21	-5.89%
Cc1noc(C)c1S(=O)(=O)Nc1ccc2c(c1)CC(=O)N([C@@H](C)CO)C[C@@H](C)[C@H](CN(C)S(=O)(=O)c1cccs1)O2	-4.75%
COC(=O)CSc1nc(C)c2ccc(OC)cc2n1	-3.51%
Cc1ccc(S/C(=N\S(=O)(=O)c2ccc(Cl)cc2)c2ccccc2)cc1	-7.08%
CC(=O)Nc1cccc(-c2cc(NC(C)=O)c3ncc(-c4ccccc4)n3c2)c1	-27.3%
Cc1cc(CN(C)C(=O)c2cc(COc3ccc(C)c(C)c3)on2)n[nH]1	13.8%
CC(=O)c1cc(C#N)c(SCC(=O)C(C)(C)C)nc1C	50.6% (active)
Cc1ccc(NC(=O)CN2CCc3ccccc3C2)cc1C	8.63%
O=C(C[C@H]1CC[C@H]2[C@@H](COC[C@@H](O)CN2CCC(F)(F)F)O1)NCc1ccc2c(c1)OCO2	-0.0255%
CN1c2ccc(C#Cc3ccccc3F)cc2[C@@H]2[C@@H](CCN2C(=O)Cc2cccnc2)[C@H]1CO	1.33%
CC1CCN(C(NC(=O)c2ccco2)C(=O)c2ccccc2)CC1 (stereo not drawn)	-0.711%
O=C(Nc1ccon1)c1sc2ccccc2c1Cl	48.7% (active)
Cc1ccnc(NC(=O)c2ccc(Cl)c([N+](=O)[O-])c2)c1	30.4%
COc1ccc(S(=O)(=O)N(C)C[C@H]2Oc3ccc(NC(=O)Nc4c(C)noc4C)cc3C(=O)N([C@@H](C)CO)C[C@@H]2C)cc1	-2.46%
